From PubChem BioAssay

Assay: stimulators of nuclear beta-catenin in C2C12, primary screen, imaging, WNT3A-conditioned medium, mouse C2C12, NPC library (AID 1117326); also: reference of the scale not given here
Settings: stimulation, at 2 µM, stronger effect = higher value

Question: With `CCn1cc(C(=O)O)c(=O)c2cnc(N3CCCC3)nc21` as the compound, how does the nuclear beta-catenin stimulation read?
Answer: The nuclear beta-catenin stimulation was 1.2%.

Question: For `NS(=O)(=O)c1cc2c(cc1Cl)NC(C(Cl)Cl)NS2(=O)=O` (stereo not drawn), which nuclear beta-catenin stimulation is on record?
Answer: Its nuclear beta-catenin stimulation is -0.1%.

Question: Which nuclear beta-catenin stimulation does the source give for `CCCCN(CCCC)CCCOC(=O)c1ccc(N)cc1` here?
Answer: The nuclear beta-catenin stimulation was 1.7%.

Question: For `Nc1nc(=S)c2[nH]cnc2[nH]1`, which nuclear beta-catenin stimulation is on record?
Answer: Its nuclear beta-catenin stimulation is 6.2%.

Question: For `CC(=O)OC/C=C(C)/C=C/C=C(C)/C=C/C1=C(C)CCCC1(C)C`, which nuclear beta-catenin stimulation is on record?
Answer: Its nuclear beta-catenin stimulation is 3.9%.

Question: For `CCCCCN(C)CCC(O)(P(=O)(O)O)P(=O)(O)O`, which nuclear beta-catenin stimulation is on record?
Answer: The nuclear beta-catenin stimulation was 0.2%.

Question: Which nuclear beta-catenin stimulation does the source give for `Oc1c(Cl)cc(Cl)cc1Sc1cc(Cl)cc(Cl)c1O` here?
Answer: Its nuclear beta-catenin stimulation is 1.5%.

Question: Which nuclear beta-catenin stimulation does the source give for `CCC(=O)c1c(O)cc(O)cc1O` here?
Answer: The nuclear beta-catenin stimulation was 2%.

Question: With `COc1ccc(CN(CCN(C)C)c2ncccn2)cc1` as the compound, how does the nuclear beta-catenin stimulation read?
Answer: The nuclear beta-catenin stimulation was 2.3%.

Question: Which nuclear beta-catenin stimulation does the source give for `O=C(O)c1cc(=O)c2ccccc2o1` here?
Answer: The nuclear beta-catenin stimulation was 0.2%.

Question: For `O=C(OCC(O)CO)c1ccccc1Nc1ccnc2cc(Cl)ccc12` (stereo not drawn), which nuclear beta-catenin stimulation is on record?
Answer: The nuclear beta-catenin stimulation was -0.3%.

Question: For `C[N+]12CCC(CC1)C(OC(=O)C(O)(c1ccccc1)c1ccccc1)C2` (stereo not drawn), which nuclear beta-catenin stimulation is on record?
Answer: The nuclear beta-catenin stimulation was 1.9%.

Question: Which nuclear beta-catenin stimulation does the source give for `OC[C@H]1O[C@@H](O[C@@H]2[C@@H](CO)O[C@](O)(CO)[C@H]2O)[C@H](O)[C@@H](O)[C@H]1O` here?
Answer: Its nuclear beta-catenin stimulation is 1.6%.

Question: With `O=C(Cn1ccnc1[N+](=O)[O-])NCCO` as the compound, how does the nuclear beta-catenin stimulation read?
Answer: The nuclear beta-catenin stimulation was 0.3%.

Question: Which nuclear beta-catenin stimulation does the source give for `CCOC(N)=O` here?
Answer: Its nuclear beta-catenin stimulation is 7.1%.

Question: Which nuclear beta-catenin stimulation does the source give for `CCCCCCCCCCCCCCCCOP(=O)([O-])OCC[N+](C)(C)C` here?
Answer: The nuclear beta-catenin stimulation was 1.9%.

Question: With `O=c1[nH]c(=O)n([C@H]2C[C@H](O)[C@@H](CO)O2)cc1F` as the compound, how does the nuclear beta-catenin stimulation read?
Answer: The nuclear beta-catenin stimulation was 21.6%.

Question: With `Cc1ccnc(NS(=O)(=O)c2ccc(N)cc2)n1` as the compound, how does the nuclear beta-catenin stimulation read?
Answer: Its nuclear beta-catenin stimulation is 1.5%.

Question: For `CC[C@]12CCCN3CCc4c(n(c5ccccc45)[C@@](O)(C(=O)OC)C1)[C@@H]32`, which nuclear beta-catenin stimulation is on record?
Answer: Its nuclear beta-catenin stimulation is -0.6%.

Question: Which nuclear beta-catenin stimulation does the source give for `CCCCc1nc(Cl)c(CO)n1Cc1ccc(-c2ccccc2-c2nn[nH]n2)cc1` here?
Answer: The nuclear beta-catenin stimulation was 2.1%.

Question: For `CCOC(=O)n1ccn(C)c1=S`, which nuclear beta-catenin stimulation is on record?
Answer: The nuclear beta-catenin stimulation was -0.4%.

Question: For `Cc1c(NC(=O)c2cccnc2)c(=O)n(-c2ccccc2)n1C`, which nuclear beta-catenin stimulation is on record?
Answer: Its nuclear beta-catenin stimulation is 1.7%.

Question: With `Cc1cc(-c2ccccc2)nnc1NCCN1CCOCC1` as the compound, how does the nuclear beta-catenin stimulation read?
Answer: Its nuclear beta-catenin stimulation is 0.5%.

Question: With `Cc1nc2n(c(=O)c1CCN1CCC(c3noc4cc(F)ccc34)CC1)CCC[C@H]2O` as the compound, how does the nuclear beta-catenin stimulation read?
Answer: Its nuclear beta-catenin stimulation is -0.1%.

Question: For `CCN(CC)Cc1cc(Nc2ccnc3cc(Cl)ccc23)ccc1O`, which nuclear beta-catenin stimulation is on record?
Answer: Its nuclear beta-catenin stimulation is -1.5%.

Question: Which nuclear beta-catenin stimulation does the source give for `CC(C)(Oc1ccc(Cl)cc1)C(=O)O` here?
Answer: The nuclear beta-catenin stimulation was 2.1%.

Question: For `Cc1c(Nc2ncccc2C(=O)O)cccc1C(F)(F)F`, which nuclear beta-catenin stimulation is on record?
Answer: The nuclear beta-catenin stimulation was -0.2%.

Question: For `CC(=O)NCCCCCC(=O)O`, which nuclear beta-catenin stimulation is on record?
Answer: The nuclear beta-catenin stimulation was 0.7%.

Question: For `O=C(O)c1cc(O)c(O)c(O)c1`, which nuclear beta-catenin stimulation is on record?
Answer: The nuclear beta-catenin stimulation was -0.2%.

Question: With `CCn1cc(C(=O)O)c(=O)c2cc(F)c(N3CCNCC3)nc21` as the compound, how does the nuclear beta-catenin stimulation read?
Answer: The nuclear beta-catenin stimulation was 0.6%.

Question: Which nuclear beta-catenin stimulation does the source give for `CCN(CC)CCOc1ccc(/C(=C(\Cl)c2ccccc2)c2ccccc2)cc1` here?
Answer: Its nuclear beta-catenin stimulation is 12.4%.

Question: For `S=P(N1CC1)(N1CC1)N1CC1`, which nuclear beta-catenin stimulation is on record?
Answer: The nuclear beta-catenin stimulation was -0.3%.

Question: With `Nc1ncnc2c1ncn2[C@@H]1O[C@H](COP(=O)(O)O)[C@@H](O)[C@H]1O` as the compound, how does the nuclear beta-catenin stimulation read?
Answer: The nuclear beta-catenin stimulation was 3.8%.

Question: With `CCCCCCOc1ccccc1C(N)=O` as the compound, how does the nuclear beta-catenin stimulation read?
Answer: The nuclear beta-catenin stimulation was -1%.

Question: For `Cc1cc(=O)[nH]c(=S)[nH]1`, which nuclear beta-catenin stimulation is on record?
Answer: Its nuclear beta-catenin stimulation is -0.4%.

Question: Which nuclear beta-catenin stimulation does the source give for `N[C@@H](CCC(=O)N[C@@H](CS)C(=O)NCC(=O)O)C(=O)O` here?
Answer: Its nuclear beta-catenin stimulation is 4%.

Question: For `CC1(C)O[C@H]2CC(=O)OC[C@]23[C@H]2CC[C@@]4(C)[C@H](c5ccoc5)OC(=O)[C@H]5O[C@]54[C@]2(C)C(=O)C[C@@H]13`, which nuclear beta-catenin stimulation is on record?
Answer: Its nuclear beta-catenin stimulation is 0.6%.

Question: Which nuclear beta-catenin stimulation does the source give for `O=C(CCCCC(=O)Nc1c(I)cc(I)c(C(=O)O)c1I)Nc1c(I)cc(I)c(C(=O)O)c1I` here?
Answer: Its nuclear beta-catenin stimulation is 3.3%.
